About 8,600 (12%) of roughly 69,000 compounds showed an effect of 50% or more. The entries come from a sample that favours strong results as a whole.
Tested on: Plasmodium berghei
Experiment: Screen against P. berghei liver stage (PbLuc), transformed with Luciferase, at 10uM
Assay type: functional, HepG2
Conditions: tested at 10 uM

Compound	INHIBITION [%]
O=C(C1CC1)N1CC[C@@H]2[C@H](CC1)N(Cc1cccnc1)CCS2(=O)=O	-49.8
CNc1nc(C)c(C(=O)N2CCCCC2CCN2CCOCC2)s1 (stereo not drawn)	13.6
CN1CC[C@]2(CN(Cc3cccs3)C[C@H]2c2ccccc2)C1=O	24.9
O=C(NCCOc1ccc2c(c1)OCO2)C1CC(=O)N(C2CC2)C1 (stereo not drawn)	31.9
CC(=O)CCCC(=O)N(Cc1ccsc1)CC(C)C	35
COc1cc2cc3c(nc2cc1OC)OCCN(Cc1cccs1)C3	-3.94
O=C1CC2(CCN(Cc3ccc(C(F)(F)F)nc3)CC2)CN1	16.43
O=C(NCCC1COc2ccccc2O1)c1ccc(N2CC(O)C2)nc1 (stereo not drawn)	59.5
CNC(=O)CN1CCOCC2(C1)CN(C(=O)C(C)C)CCO2 (stereo not drawn)	-15.7
Cn1cc(CN2CCCC(CCc3c(F)cccc3F)C2)cn1 (stereo not drawn)	30.5
Cc1noc(C)c1CCc1nc(C2CCOC2)no1 (stereo not drawn)	-94.3
Cc1nc(C(C)(C)C)sc1C(=O)NCCNc1ncccc1C#N	-26.6
CC(c1ccccn1)N(C)Cc1cc2cc3c(cc2[nH]c1=O)OCO3 (stereo not drawn)	21.8
CCS(=O)(=O)N(C)C1CCN(C(=O)c2ccc(C)c(C)c2)CC1	27.7
CN(CCC(=O)N1CCc2sccc2C1)Cc1cnn(C)c1	19.2
COc1c(CNCc2ccc(CS(C)(=O)=O)cc2)c(C)nn1C	43.2
CC(C)CC(=O)N1CCC2(CC1)OC(C(N)=O)Cn1ccnc12 (stereo not drawn)	7.7
CC(c1c(F)cccc1F)N1CCN(Cc2nccn2C)CC1 (stereo not drawn)	19.2
Cc1cc(N2CCN(C(=O)CCc3scnc3C)CC2)nc(N)n1	-6.72
CCN1CCN(S(=O)(=O)N2CCc3ccccc3C2)[C@H]2CS(=O)(=O)C[C@H]21	-40.4
N#Cc1nccnc1N1CCC(Cc2ccccc2)C1 (stereo not drawn)	0.672
O=C(c1cncc(NCC2COc3ccccc3C2)n1)N1CCCCC1 (stereo not drawn)	0.348
CN(C)C(=O)NCc1ncn2c1CN(Cc1cccs1)CCC2	52.3
CCc1noc(CN(C)C(=O)c2ccnc(OC3CCC3)c2)n1	55.4
CNc1cc(C2CCCN2C(=O)CCc2ccccc2F)ccn1 (stereo not drawn)	22
CCCN(CC)C(=O)c1cc(Cn2c(C)nc3ccccc32)[nH]n1	75.7
CCc1nnc(C2Cc3ccccc3CN2Cc2nc(C3CC3)no2)o1 (stereo not drawn)	60.9
Fc1ccccc1CC1CCN(Cc2cscn2)CC1	82.4
